Measurements from PubChem BioAssay (NCI).
Several values for one entry are separate records, joined by “and”; a condition that tells them apart may be missing. Identical values can stand only once. Compounds without any hit were thinned out: in the full panel of roughly 83,000, 20% have a hit.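 Assay: single dose, 48 h. Readout: percent growth (0 = no net growth; negative = cell death). Active: <10.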 A number with no mark means an inactive call. Activity calls are given as the source filed them.

Each molecule was assayed on MDA-MB-468 breast (assay: NCI-60 one-dose screen, 48 h (100 = growth as untreated, 0 = no growth, -100 = all killed)). Details: 10 µM unless noted.

Row | SMILES | growth
1 | ClCCOCCOc1ccc(C2CCCCC2)cc1 | 91.2%
2 | O=C(/C=C/c1cccc(Cl)c1Cl)Nc1ncc(Cc2ccccc2Cl)s1 | 10.4%
3 | O=C(/C=C/c1ccc(Cl)cc1)c1ccc(Cl)cc1 | 88.3%
4 | O=C(CN1CCN(c2cc3c(cc2F)c(=O)c(C(=O)O)cn3C2CC2)CC1)Nc1ccc(C(=O)/C=C/c2ccc(Cl)cc2)cc1 | 95.1%
5 | O=C(O)Cc1ccc2c(c1)Cc1cccnc1O2 | 97.1%
6 | CCCCCCCOc1c(OC)cc(C2CC(=O)Nc3c2c(C)nn3-c2nc3ccccc3[nH]2)cc1OC (stereo not given) | -4.43% (active)
7 | Nc1ccc2cc(Br)c3ccccc3c2c1 | 4.15% (active)
8 | NC(=NCc1ccccc1)C(N=Nc1ccccc1)C(=O)NCc1ccccc1 (stereo not given) | 55.3%
9 | C#CCCCCCCC[C@@H]1OC(=O)[C@H]([C@@H](C)CC)NC(=O)[C@H]([C@@H](C)CC)NC(=O)CC(=O)[C@@H]1C | 95.3%
10 | C=C(Cl)C(=NC(C)(C)C)Nc1ccccc1C | 39.2%
11 | C=C(CN1CC=CCC1)[C@@H]1CC[C@]2(C(=O)OC)CC[C@]3(C)[C@H](CC[C@@H]4[C@@]5(C)CC[C@H](OC(C)=O)C(C)(C)[C@@H]5CC[C@]43C)[C@@H]12 | 55.6%
12 | C/C(=C\c1cnc(C)s1)[C@@H]1C[C@@H]2O[C@@H]2CCC[C@H](C)[C@H](O)[C@@H](C)C(=O)C(C)(C)[C@@H](O)CC(=O)O1 | 43.4%
13 | Cc1ccc(N)cc1F | 100%
14 | Cc1nc(Nc2cccnc2)sc1C(=O)/C=C/c1ccc(Cl)cc1 | 11.8%
15 | COc1ccc(Nc2ccc3ccccc3c2)cc1 | -2.03% (active)
16 | O=C(Cc1ccc(/C=C/C(=O)c2ncc[nH]2)cc1)Nc1cc(F)c(F)c(F)c1 | 8.95% (active)
17 | C/C=C/C1OC23CCCCC2C(C#N)(C(=N)O3)C1(C#N)C#N (stereo not given) | 77.7%
18 | Cc1cc(N/N=C/c2nc(-c3ccccc3)oc2C)c2cc(Cl)ccc2n1 | -74.7% (active)
19 | CC(C)(C)OC(=O)c1ccc(NCc2cc(O)ccc2O)cc1 | -17.6% (active)
20 | O=C(c1ccc(C(F)(F)F)c(Cl)c1)N(Cc1ccc(Cl)cc1)c1ccc(-c2cc(C(F)(F)F)[nH]n2)c(O)c1 | -11.5% (active)

Row | SMILES | growth
21 | COc1ccc2c(ccc[n+]2C)c1 | 81.5%
22 | CCCNNC(=O)c1ccc(CNC(=O)/C=C/c2ccccc2)cc1 | 54.5% [2.5 µM]
23 | CC[C@]12C=CCN3CC[C@@]4(c5ccc(OC)cc5N(C)[C@H]4[C@@](O)(C(=O)OC)[C@@H]1OC(=O)CCCN1CCOCC1)[C@@H]32 | 108%
24 | Cc1cc(C)c2nc3nc(C)cc(C)c3c(N)c2c1 | 48.4%
25 | COc1ccc(-c2csc(NC(=O)c3cc(O)c(O)c(O)c3)n2)cc1 | 78.6%
26 | COc1cc(/C=C/C(=O)Nc2cccnc2Nc2ccc(F)cc2)cc(OC)c1OC | 97.4%
27 | CCc1nn2c(C)cc(C)nc2c1Cc1ccc(/C=C/CN2CCN(CCOCCOCCN3CCN(C/C=C/c4ccc(Cc5c(CC)nn6c(C)cc(C)nc56)cc4)CC3)CC2)cc1 | -6.16% (active)
28 | CCCCCCCCCCCCCCCCCCOc1ccccc1CCCOP(=O)(O)OCC[N+](C)(C)C | 77.3%
29 | C=C1CC[C@@H]2[C@](C)(COC(C)=O)[C@H](OC(C)=O)CC[C@@]2(C)[C@@H]1CC(Nc1ccc(S(=O)(=O)Nc2ccc(Cl)nn2)cc1)C1=CCOC1=O (stereo not given in full) | -32.3% (active)
30 | COc1ccc(C2=CC(c3cc(OC)c(OC)c(OC)c3)n3ncnc3N2)cc1 (stereo not given) | 32.2%
31 | COc1ccc(-c2cc(C(=O)N3N=C(c4ccc(N)cc4)CC3c3ccc(OC)cc3)c3cc(OC)ccc3n2)cc1 (stereo not given) | 37.6%
32 | NC1=CC(=O)c2ccccc2C1=O | 96.2%
33 | c1ccc2nc(Cn3cc[n+](Cc4ccc5ccccc5n4)c3)ccc2c1 | 1.53% (active)
34 | CCn1c2ccc(/C=N/N(C)S(=O)(=O)CCN(C)C)cc2c2cc(/C=N/N(C)S(=O)(=O)CCN(C)C)ccc21 | 40.4%
35 | COc1ccc(-c2c(-c3ccc(OC)c(O)c3)cnc3ncnn23)cc1 | 109%
36 | Cc1ccc(/C=C/C(=N/N=C(N)N)c2ccccc2)cc1 | -6.79% (active)
37 | CCCCCCCCCc1cc(CN2CCCCC2)c(O)c(CN2CCCCC2)c1 | 40.4%
38 | COc1ccc(/C=C(\C#N)n2nnc3cc(Cl)ccc32)cc1 | 18.5%
39 | Clc1ccc(NC(Nc2ccc(Cl)cc2)C(Cl)(Cl)Cl)cc1 | 98.4% and 108%
40 | Cc1ccc(NC(=S)NNC(=S)NNc2ccccc2)cc1C | 99.6%
